Structures are written as SMILES. Inconclusive results are not listed. Values without a mark were called inactive. Active and inactive are the calls of the source. Calls come from the whole dose curve; as a rule, active = well fitted cell-killing curve with a large enough effect; inconclusive = small, poorly fitted or top-dose-only effect; inactive = no such curve, though single readings can be large or run the other way.
Potency is the fitted concentration of half-maximal effect.

The nature of this assay: qHTS of pediatric cancer cell lines to identify multiple opportunities for drug repurposing: Primary screen for SK-N-MC cells (AID 1347093). As to conditions: SK-N-MC viability, CellTiter-Glo luminescence, 48 h; series mostly up to 46 µM; activity change, negative = cytotoxic: at the top concentration. An excerpt:
Drug repurposing or repositioning has been offered as a strategy for drug development in oncology programs. This approach has special potential for childhood cancers and other rare or orphan diseases, where the expected return on new drug development has been a disincentive to pharmaceuticals.
In this project we exploit the poly-pharmacology of drugs to discover new indications via phenotypic screening of a panel of 19 well-characterized cell lines derived from solid tumors seen in children and adolescents. The goal is to identify approved drugs with previously unrecognized anticancer properties that has the potential to reveal new mechanisms and biological processes involved in carcinogenesis or drug resistance. We employed a titration-based paradigm (quantitative high-throughput screening or qHTS), where all compounds were tested at multiple concentrations for their effect on cell viability. Concentration-response curves (CRCs) were derived directly from the primary screen, and both potency and efficacy values were used to identify compounds with robust bioactivity profiles. We screened the NIH Chemical Genomics Center (NCGC) Pharmaceutical Collection (NPC) and Mechanism Interrogation Plate (MIPE) small molecule collections of approved and investigational compounds against these cell lines; and measured metabolically active cells after 48 hours of compound treatment as a proxy for cell viability.
Assay Submitter: Nathalia J. Martinez, National Center for Advancing Translational Sciences, National Institutes of Health, Rockville, MD, USA; email: natalia.martinez@nih.gov
[1] Shen, M et al. Quantitative high-throughput phenotypic screening of pediatric cancer cell lines identifies multiple opportunities for drug repurposing. Oncotarget 2017 Dec 19;9(4):4758-4772. PMID 29435139.
The cells were obtained from University of North Carolina (UNC), Pediatric Preclinical Testing Program (PPT), and Coriell Institute (CI).
qHTS cell viability assay:
Cells were assayed in growth media at a density of 500-1,000 cells/well. Five microliters of cells were dispensed into 1,536-well, white, solid-bottom, TC-treated plates (Greiner Bio One) using a multidrop dispenser and incubated at 37 degrees C, 5% CO2, under a humidified atmosphere for 5 hours. Twenty-three nanoliters of compounds and controls (neutral control DMSO or positive control bortezomib at final concentration of 2.3 µM) were subsequently transferred by Kalypsys pintool. For primary screens, the MIPE collection was tested at 11-point dilutions (final concentrations range from 0.78 nM to 46 µM) and the NPC collection at 8-point dilutions (final concentrations range from 0.59nM to 46 µM). Compounds tested in follow-up screens were assayed at 11-point dilutions. Cells were incubated for 48 hours, followed by addition of 3 uL of CellTiter-Glo (Promega). After a 15 min incubation at room temperature, samples were analyzed for luminescence intensity using a ViewLux High-throughput CCD imager equipped with clear filters.
As to `O=C(Nc1nc2cccc(-c3ccc(CN4CCS(=O)(=O)CC4)cc3)n2n1)C1CC1`, the Potency is 5260 nM (active).

Turning to `CN1CC[C@@H](c2c(O)cc(O)c3c(=O)cc(-c4ccccc4Cl)oc23)[C@@H](O)C1`, the Potency was 118 nM (active).

Take `NC(=O)Nc1cc(-c2cccc(F)c2)sc1C(=O)N[C@H]1CCCNC1`: the Potency was 37.2 nM (active).

Turning to `CCCCCCCCCC(=O)N[C@@H](Cc1c[nH]c2ccccc12)C(=O)N[C@H](CC(N)=O)C(=O)N[C@@H](CC(=O)O)C(=O)N[C@@H]1C(=O)NCC(=O)N[C@@H](CCCN)C(=O)N[C@@H](CC(=O)O)C(=O)N[C@H](C)C(=O)N[C@@H](CC(=O)O)C(=O)NCC(=O)N[C@H](CO)C(=O)N[C@@H]([C@@H](C)CC(=O)O)C(=O)N[C@@H](CC(=O)c2ccccc2N)C(=O)O[C@@H]1C`, the “activity change, negative = cytotoxic” value is 78.6%.

For the molecule `CC[C@@H]1C(=O)N(C)c2cnc(Nc3ccc(C(=O)NC4CCN(C)CC4)cc3OC)nc2N1C1CCCC1`, the Potency is 59 nM (active).

For `C#Cc1cccc(Nc2ncnc3cc(OC)c(OCCCCCCC(=O)NO)cc23)c1`, the Potency was 11.8 nM (active).

In the case of `Nc1nc(NCCNc2ncc(-n3ccnc3)c(-c3ccc(Cl)cc3Cl)n2)ccc1[N+](=O)[O-]`, the Potency is 1660 nM (active).

As for `CN1CCN(c2ccc3nc(-c4c(N)c5c(F)cccc5[nH]c4=O)[nH]c3c2)CC1`, the Potency is 14800 nM (active).

Turning to `O=C(Cc1ccc(-c2ccc(OCCN3CCOCC3)cc2)cn1)NCc1ccccc1`, the Potency was 26.4 nM (active).

For `Cn1c2ccccc2c2c3c(c4c5ccccc5n(CCC#N)c4c21)CNC3=O`, the Potency is 148 nM (active).

For `COc1ccc(C(=O)CC2(O)C(=O)Nc3c(Cl)ccc(Cl)c32)cc1` (stereo not given), the Potency was 1180 nM (active).

`CN(C)CCCN=c1c2ccccc2n(C)c2[nH]c(=O)n(C)c(=O)c12`: the Potency was 2960 nM (active).

For the molecule `C=CC(=O)N1CCC[C@@H](n2nc(-c3ccc(Oc4ccccc4)cc3)c3c(N)ncnc32)C1`, the Potency was 372 nM (active).

Consider `Cc1ccc(C(=O)Nc2cccc(C(F)(F)F)c2)cc1-c1ccc2nc(NCCN3CCOCC3)ncc2c1`, for which the Potency is 4690 nM (active).

As to `COCCn1c2c([n+](Cc3cnccn3)c1C)C(=O)c1ccccc1C2=O`, the Potency was 11.8 nM (active).

For the molecule `Nc1ccc(C(=O)c2cc3c(ccc4ccccc43)[nH]2)cc1`, the Potency is 2090 nM (active).

Regarding `COc1cc(=C2C=c3ccccc3=N2)[nH]c1=Cc1[nH]c(C)cc1C`, the Potency was 3720 nM (active).

For the molecule `COc1ccc(F)c(F)c1C(=O)c1cnc(NC2CCN(S(C)(=O)=O)CC2)nc1N`, the Potency is 1870 nM (active).

`Cn1cncc1[C@@](N)(c1ccc(Cl)cc1)c1ccc2c(c1)c(-c1cccc(Cl)c1)cc(=O)n2C`: the Potency was 1660 nM (active).

As for `O=C(C=Cc1cccc(S(=O)(=O)Nc2ccccc2)c1)NO`, the Potency was 1210 nM (active).

As to `CCN1CCN(Cc2ccc(-c3cc4c(N[C@H](C)c5ccccc5)ncnc4[nH]3)cc2)CC1`, the Potency is 1 nM (active).

In the case of `Cc1cc(Nc2nc(N[C@@H](C)c3ccc(F)cc3)c(C#N)cc2F)n[nH]1`, the Potency is 743 nM (active).

Turning to `Clc1ccc2ncc(-c3cccc(NC4CNC4)n3)n2c1`, the Potency was 7430 nM (active).

As to `CC(C)(C)c1cc(NC(=O)Nc2ccc(-c3cn4c(n3)sc3cc(OCCN5CCOCC5)ccc34)cc2)no1`, the Potency is 743 nM (active).

For `Cc1ccc(C(=O)Nc2ccc(CN3CCN(C)CC3)c(C(F)(F)F)c2)cc1C#Cc1cnc2cccnn12`, the Potency was 2350 nM (active).

For `Cc1cc(N2CCOCC2)cc2[nH]c(-c3c(NC[C@@H](O)c4cccc(Cl)c4)cc[nH]c3=O)nc12`, the Potency was 11.8 nM (active).

As to `CN1CCC(CNc2ccc3ncc(-c4cccc(OC(F)(F)F)c4)n3n2)CC1`, the Potency was 4180 nM (active).

With `CCC1=C[C@@H]2CN(C1)Cc1c([nH]c3ccccc13)[C@@](C(=O)OC)(c1cc3c(cc1OC)N(C)[C@@H]1[C@@](O)(C(=O)OC)[C@H](OC(C)=O)[C@]4(CC)C=CCN5CC[C@]31[C@@H]54)C2`, the Potency was 8.3 nM (active).

With `COC(=O)[C@]12CCC(C)(C)C[C@@H]1[C@@H]1C(=O)C=C3[C@@]4(C)C=C(C#N)C(=O)C(C)(C)[C@@H]4CC[C@@]3(C)[C@]1(C)CC2`, the Potency is 372 nM (active).

For `CC(=O)OCC(=O)[C@@]1(O)[C@H](C)C[C@H]2[C@@H]3C=C(C)C4=Cc5c(cnn5-c5ccccc5)C[C@]4(C)[C@@H]3[C@@H](O)C[C@@]21C`, the Potency was 1180 nM (active).

As for `C[C@@H]1CN(CC(=O)Nc2ccc3c(c2)Cc2cccc(-c4cc(=O)cc(N5CCOCC5)o4)c2S3)C[C@H](C)O1`, the Potency is 4180 nM (active).

Consider `Nc1ccn([C@@H]2CS[C@H](CO)O2)c(=O)n1`, for which the “activity change, negative = cytotoxic” value is -45.8% [at 92.7 µM].

Take `c1ccc2c(CCNc3ccc(Nc4ccncc4)cc3)c[nH]c2c1`: the Potency is 1870 nM (active).

As for `Cc1ccc(-c2ncn(-c3ccc(Nc4nccc(-c5cccc(N6CCOCC6)c5)n4)cc3)n2)cn1`, the Potency was 66.2 nM (active).

Turning to `Nc1nc(Nc2ccc(S(N)(=O)=O)cc2)nn1C(=O)c1c(F)cccc1F`, the Potency is 3320 nM (active).

For `N#Cc1c(O)c2c(-c3ccc(-c4ccccc4O)cc3)csc2[nH]c1=O`, the “activity change, negative = cytotoxic” value was -25.2%.

On to `Cn1c2cc(S(C)=O)sc2c2cnn(Cc3cccc(N)c3)c(=O)c21` (stereo not given), for which the “activity change, negative = cytotoxic” value was -10%.

For `Nc1ncnc2c1c(-c1cccc(OCc3ccccc3)c1)cn2C1CC(CN2CCCC2)C1` (stereo not given), the Potency was 662 nM (active).

For the molecule `COc1cc(C)c(Sc2cnc(NC(=O)c3ccc(CNC(C)C(C)C)cc3)s2)cc1C(=O)N1CCN(C(C)=O)CC1` (stereo not given), the Potency is 2090 nM (active).

For `CN(C1CCc2c(c3ccccc3n2CC(=O)O)C1)S(=O)(=O)c1ccc(F)cc1` (stereo not given), the Potency was 935 nM (active).

The record behind these values is PubChem BioAssay (NCATS).
